HCMV antiviral = qHTS Assay for inhibitors of the human cytomegalovirus (HCMV); hit rate 4.5% among 410,000; HFF cells, HCMV-luciferase reporter, 72 h; active compounds read low; AID 1259415, 2018; activity change, negative = inhibition, % at 57.5 µM; in the data active = activity change below about -60%; inconclusive = no clear call, values can overlap the other calls; inactive = above about -39%
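Compounds were evaluated in HFFs infected with an HCMV luciferase reporter virus (MOI 1 PFU/cell). Luciferase in lysates collected 72 h post infection served as the replication measure.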
Pf growth 96h = Primary qHTS for delayed death inhibitors of the malarial parasite plastid, 96 hour incubation. P. falciparum luciferase reporter growth, 96 h. Potency, µM (top dose mostly 28.7 µM), without a hit: at the highest dose activity change, negative = inhibition, hits mostly inhibitors. hit rate 6.9% among 320,000. AID 504834, 2011; note: potency is the fitted concentration of half-maximal effect
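Parasite growth measured via integrated firefly luciferase reporter in P. falciparum. Infected erythrocytes at 2% hematocrit, 0.05% parasitemia final were treated 96 hours at 37 C under 5% CO2, and luminescence was read.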
HCV inh = qHTS Assay for Inhibitors of Hepatitis C Virus (HCV); Huh7.5.1 HCVcc-Cre infection, luciferase reporter, 44 h; Potency, µM (doses to about 41.8 µM), inactives show at the highest dose activity change, negative = inhibition, hits mostly inhibitors; hit rate 3.4% among 340,000; AID 651820, 2012; note: potency is the fitted concentration of half-maximal effect
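HCVcc-Cre virus at an moi near 0.5 was added right after compound to cells cultured 4 h from seeding (1,000 cells/well). Luciferase activity was determined 44 h later, 15 min after substrate addition at RT.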
Pf growth 48h = Primary qHTS for delayed death inhibitors of the malarial parasite plastid, 48 hour incubation | hit rate 5.9% among 310,000 | P. falciparum luciferase growth in erythrocytes, 48 h | AID 504832, 2011 | Potency, µM (series often up to 28.7 µM), inactives show at the highest dose activity change, negative = inhibition, actives largely listed as inhibitors; note: potency is the fitted concentration of half-maximal effect
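First compound was added to culture medium, then infected red cells at 0.1% parasitemia and 2% hematocrit (final). After incubation at 37 C under 5% CO2, luciferase detection reagent was dispensed and light output recorded.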
* hit, by the source's call; ? = inconclusive; · = no result given; [ ] = dose if it differs, or a comment. Most compounds without a hit are left out; they make up all but 13% or so of the library. Unless noted, calls come from the whole dose curve; as a rule, active = well fitted inhibition curve with a large enough effect; inconclusive = small, poorly fitted or top-dose-only effect, or another doubt; inactive = no such curve, though single readings can be large or run the other way. % is set by controls: 0 for no effect and ±100 for the full control effect.

SMILES | HCMV antiviral | Pf growth 96h | HCV inh | Pf growth 48h
CC(C)C(=O)Nc1cccc(S(=O)(=O)NC2=NCCC2)c1 | -2 | · | · | ·
O=C1/C(=C\c2ccccc2)SC(=S)N1CCC(=O)N1CCCCC1CCO (stereo unspecified) | -86* | ? | 22% | ?
CCCc1ccc(OCc2ccc(C(=O)N3CCCC3)o2)cc1 | 21 | 23% | ? | 10µM*
Cc1ccc(NC(=O)CN(C)C(=O)Cn2ncc(Cl)c(Cl)c2=O)cc1 | -100* | 7% | 3.2µM* | -10%
COc1cc(OC)c2cc(C(=O)N/N=C/c3ccccc3O)[nH]c2c1 | -96* | 4.7µM* | 8.9µM* | ·
Cn1nc(C(=O)Nc2ccc(Cl)c(S(=O)(=O)N3CCOCC3)c2)c2ccccc2c1=O | 20 | ? | ? | ?
CCc1c(-c2ccccc2)nc2ccccc2c1C(=O)NCc1ccc(C)cc1 | -17 | · | · | ·
Clc1cccc(-c2cc3nc4c(c(NCc5ccco5)n3n2)CCCC4)c1 | 95 | ? | 10µM* | -77%
COc1cccc(N(C(=O)c2ccco2)C(C(=O)NC2CCCC2)c2ccc(N3CCOCC3)cc2)c1 (stereo unspecified) | -21 | 18% | -14% | ?
CCCCCSc1nc2sc3c(c2c(=O)n1-c1ccccc1)CCN(C(C)=O)C3 | -6 | · | · | ·
CCOC(=O)C1=CCN(S(=O)(=O)c2ccccc2Cl)C1c1cccc(Cl)c1 (stereo unspecified) | -29 | · | · | ·
COC(=O)c1ccccc1NC(=O)CSc1nnc2cc(C)c3cc(C)cc(C)c3n12 | -4 | · | · | ·
CCCCOCCCNCC(=O)Nc1ccc(S(N)(=O)=O)cc1 | 48 | 32%[5.75 µM] | -4% | 4%
O=S(=O)(NCCCc1ccccc1)c1ccc(Cl)cc1 | 16 | 9.3µM* | 7% | 6%
Cc1ccc2nc(-c3ccc(NC(=O)CCS(=O)(=O)c4ccccc4)cc3)sc2c1 | -71* | ? | ? | 10%
COc1ccccc1N1CCN(C(=O)c2ccccc2SCC(=O)N2CCCC2)CC1 | -25 | -10% | 7% | ?
Cc1cc(N2CCN(c3ccc(F)cc3)CC2)nc(-c2ccccc2)n1 | ? | 5% | 10µM* | ?
COC(=O)C(NS(=O)(=O)c1ccc(N2CCCC2=O)cc1)c1ccccc1 (stereo unspecified) | 5 | ? | · | 12%
COc1nc(Nc2ccc(C(C)C)cc2)nc(OC)n1 | -16 | -10% | ? | 1.2µM*
CCOC(=O)C1=C(c2ccccc2)OC(N)=C(C#N)C1C1CCCCC1 (stereo unspecified) | -1 | · | -17% | 8%
O=c1[nH]c(C(Cl)Cl)nc2sc3c(c12)CCN(Cc1ccccc1)C3 | -23 | ? | -12% | -29%
C(=Cc1c[nH]c2ccccc12)c1nccc2ccccc12 | 99 | · | ? | ·
CN(C)S(=O)(=O)c1cccc(NC(=O)CSc2nc3ccccc3n2-c2ccccc2)c1 | -88* | ? | ? | ?
Cc1ccc(N2CC(NC(=O)c3cccs3)CC2=O)cc1 (stereo unspecified) | -22 | · | · | ·
CCOc1cc(-c2ccc(OC(=O)c3ccc(C)cc3)c(OC)c2)cc(=O)c2c(C)oc(C)c12 | 106 | · | · | ·
SMILES | HCMV antiviral | Pf growth 96h | HCV inh | Pf growth 48h
Cc1n[nH]c(C)c1S(=O)(=O)N1CCCC(C(=O)Nc2nccs2)C1 (stereo unspecified) | -98* | ? | -12% | ·
CCOc1ccccc1NC(=O)n1ncc2cc(Cl)ccc21 | 36 | · | · | ·
COc1ccc(CCC(=O)N2CCc3c([nH]c4ccccc34)C2c2ccc(F)cc2)cc1 (stereo unspecified) | -80* | · | · | ·
Cc1[nH]nc2ncc(C(=O)c3cc(F)ccc3O)cc12 | -39 | ? | ? | ·
COc1ccc(-c2cc(C(F)(F)F)n3nc(C(=O)N4CCCCC4)cc3n2)cc1 | ? | 35% | 11µM* | ?
CCOc1ccc(-c2nc3c(C#N)c[nH]n3c2NC2CCCC2)cc1 | -14 | · | · | ·
COc1cc(OC)cc(N(C(=O)C2COc3ccccc3O2)C(C(=O)NC2CCCCC2)c2ccc(O)cc2)c1 (stereo unspecified) | -77* | 7.4µM* | ? | 13µM*
CC(C)c1ccc(/C=C2\SC(N3CCCC3)=NC2=O)cc1 | 21 | 3.7µM* | -22% | ?
CC(C)OCCCNC(=O)c1c(N)n(CC2CCCO2)c2nc3ccccc3nc12 (stereo unspecified) | -24 | ? | 2% | 3.3µM*
CCOc1ccc(NC(=O)CCSc2nc3c(c(CC)c2C#N)C(=O)CC(C)(C)C3)cc1 | -17 | · | ? | -24%
COc1ccc(C2CC(O)(c3ccccc3)Oc3cc(OC)c(OC)c(OC)c32)cc1 (stereo unspecified) | 42 | 10µM* | -26% | 10µM*
Cc1ccc(C(=O)Nc2ccc(N3CCN(C)CC3)cc2)cc1C | -3 | 12µM* | 10% | 53%
COc1ccc(S(=O)(=O)NCc2cccn2Cc2cccc(C)c2)cc1OC | -12 | · | · | ·
C=CCc1ccccc1OCC(O)CN(C(C)C)C(C)C (stereo unspecified) | 10 | 231% | -12% | ?
CN(C)S(=O)(=O)c1ccc(C(=O)NC2CC(=O)N(c3ccc4c(c3)OCCO4)C2)cc1 (stereo unspecified) | -5 | · | · | ·
CSc1ccc(S(=O)(=O)Nc2ccc3c4c(cccc24)CC3)cc1 | -82* | ? | ? | ?
Cc1nnc(Oc2ccc([N+](=O)[O-])cc2)c2ccccc12 | -96* | 40% | -2% | 67%
O=C(Cn1cnc2nc3c(cc2c1=O)CCCC3)Nc1ccc(F)cc1Cl | -24 | · | · | ·
Cc1cccc(N(CC(=O)NCCSCc2ccc(Cl)cc2)S(C)(=O)=O)c1C | -14 | · | · | ·
CCOC(=O)CN1C(=O)C(Sc2n[nH]c(-c3cccc(C)c3)n2)CCc2ccccc21 (stereo unspecified) | -31 | 9.3µM* | -27% | 13µM*
COc1ccc(-c2nn(-c3ccccc3)cc2C(=O)N(C)C)cc1 | 9 | ? | -17% | 34%
CCCCc1cc(=O)oc2c3c(cc(OCC(=O)NCCCO)c12)OC(C)(C)CC3 | 48 | ? | ? | ?
CCOC(=O)c1c(-c2ccc(C)o2)csc1NC(=S)NC(=O)c1ccc(F)cc1 | 20 | 7.4µM* | -3% | 8.3µM*
O=S(=O)(Nc1cc(C(F)(F)F)ccc1N1CCOCC1)c1ccc2ccccc2c1 | ? | 13µM* | 0% | ?
O=C(Nc1ccc(O)c(-c2nc3ccccc3o2)c1)C1(c2ccc(Cl)cc2)CCCC1 | 14 | ? | ? | 2.3µM*
CN(C)c1ccc(/C=C2\SC(N3CCCCC3)=NC2=O)cc1 | 14 | 4.1µM* | -5% | 52%
